KCNQ2 block – KCNQ2 (rat) channel inhibition; O88943; CHO-K1 KCNQ2, FluxOR thallium flux, 20 min; stronger effect = lower value; B-score at 10 µM; actives 1.1% (n = 310,000);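 active = fluorescence ratio B-score at most minus 3 library SDs, with starting brightness B-score within 2 library SDs, cut at about -5.5 in these data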
Target sequence (O88943 whole entry, looked up): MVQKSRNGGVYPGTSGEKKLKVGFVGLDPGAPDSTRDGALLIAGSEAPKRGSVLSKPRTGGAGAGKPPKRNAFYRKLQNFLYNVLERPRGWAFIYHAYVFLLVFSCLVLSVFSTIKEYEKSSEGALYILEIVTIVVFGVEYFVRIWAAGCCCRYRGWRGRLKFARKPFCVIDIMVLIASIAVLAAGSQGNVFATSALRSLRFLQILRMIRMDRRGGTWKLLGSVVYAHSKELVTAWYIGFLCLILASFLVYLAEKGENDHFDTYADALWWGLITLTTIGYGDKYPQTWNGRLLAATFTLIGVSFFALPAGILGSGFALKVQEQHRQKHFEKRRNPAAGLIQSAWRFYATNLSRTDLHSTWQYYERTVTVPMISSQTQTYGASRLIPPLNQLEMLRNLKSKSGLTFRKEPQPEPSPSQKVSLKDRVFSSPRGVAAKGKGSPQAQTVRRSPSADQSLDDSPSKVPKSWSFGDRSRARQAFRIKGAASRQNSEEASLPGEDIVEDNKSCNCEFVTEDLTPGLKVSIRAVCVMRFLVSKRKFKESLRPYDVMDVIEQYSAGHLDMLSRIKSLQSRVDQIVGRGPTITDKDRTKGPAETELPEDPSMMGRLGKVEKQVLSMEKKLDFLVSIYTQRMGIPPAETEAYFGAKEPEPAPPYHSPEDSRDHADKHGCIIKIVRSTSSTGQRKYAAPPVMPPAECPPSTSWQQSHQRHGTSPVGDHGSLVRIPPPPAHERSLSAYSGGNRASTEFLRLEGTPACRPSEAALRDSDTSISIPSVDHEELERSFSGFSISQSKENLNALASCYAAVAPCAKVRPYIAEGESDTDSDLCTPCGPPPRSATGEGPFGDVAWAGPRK
KCNQ2 pot – KCNQ2 (rat) channel potentiation; B-score at 10 µM; actives 0.54% (n = 310,000); CHO-K1 KCNQ2, FluxOR thallium flux fluorescence; stronger effect = higher value; AID 2239;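 active = fluorescence ratio B-score at least 3 SD of library B-scores, with initial fluorescence B-score within 3 of them, cut at about 5.3 in these data; same plate scores as AID 2156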;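 also: B-score of peak minus minimum over baseline fluorescence ratio after K+ and Tl+ stimulus; positive B-score means potentiation of KCNQ2 with more thallium influx and brighter signal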
Active calls of the source: *. An excerpt weighted towards active compounds, which were near 1.6% of everything screened.

`N#Cc1ccc2[nH]c(CO)c(-c3ccccc3)c2c1` gave KCNQ2 block inactive.
For O=C(Nc1cn(-c2ccccc2)nc1-c1ccc(Cl)cc1)c1ccccc1 the results were KCNQ2 block inactive.
Screening Cc1sc(-n2c(C)ccc2C)c(C#N)c1C returned KCNQ2 block inactive.
O=C(O)c1cc(-c2ccc(-c3c(-c4ccc5c(c4)OCO5)noc3-c3ccsc3)cc2)nc2ccccc12 was read as KCNQ2 block inactive.
For CCCc1cc(-c2[nH]ncc2-c2ccc3c(c2)OCCCO3)c(O)cc1O the results were KCNQ2 block -8.5* and KCNQ2 pot -8.5.
For O=C(Cn1nnc(-c2cccc(C(F)(F)F)c2)n1)N1CCCCCC1 the results were KCNQ2 block inactive and KCNQ2 pot 12*.
`Cn1c(=O)n(CC(=O)NCC2CCCO2)c(=O)c2c3c(sc21)CCCC3` (stereo not given) gave KCNQ2 block inactive and KCNQ2 pot 0.43.
For CCOC(=O)CCSc1nc(C)cc(C(F)(F)F)c1C#N the results were KCNQ2 block -5.7* and KCNQ2 pot -5.7.
For COc1ccc(C2CC(C)(c3ccc(OC)cc3OC)Nc3ccccc3N2)c(OC)c1 (stereo not given) the results were KCNQ2 block -6.4* and KCNQ2 pot -6.4.
CN(C)c1cccc(/C=C(\C#N)c2ccccc2)c1 was read as KCNQ2 block -5.7* and KCNQ2 pot -5.7.
For Cc1nc(N2CCN(c3ccccn3)CC2)c2c(C)c(C(=O)Nc3ccc(Br)cc3C)sc2n1 the results were KCNQ2 block -6* and KCNQ2 pot -6.
`Cc1cc(S(=O)(=O)N2CCCc3ccccc32)ccc1-n1cnnn1` gave KCNQ2 block inactive and KCNQ2 pot 0.68.
Oc1ccc(Cl)cc1Nc1nc(NCC2CCCO2)c2ccccc2n1 (stereo not given) was read as KCNQ2 block inactive and KCNQ2 pot 1.6.
`O=C(CN1C(=O)NC2(CCCC2)C1=O)c1ccc(Cl)s1` gave KCNQ2 block inactive.
`CCOC(=O)N1CCN(C(=O)CN(c2cccc(OC)c2)S(C)(=O)=O)CC1` gave KCNQ2 block inactive.
For Cc1ccc(-c2nc(CS(=O)(=O)CC(=O)Nc3cc(F)ccc3F)c(C)o2)cc1 the results were KCNQ2 block inactive.
COC(=O)C1=C(Cn2cnc3ccccc32)NC(=O)NC1c1cc(C)ccc1C (stereo not given) was read as KCNQ2 block inactive and KCNQ2 pot 1.1.
For Cc1ccc(NC(=S)N(CCN2CCCCC2)Cc2ccco2)cc1Cl the results were KCNQ2 block inactive.
`CCn1c(SC(C)C(=O)N2CCOCC2)nc2sc(C)c(C)c2c1=O` (stereo not given) gave KCNQ2 block inactive and KCNQ2 pot 1.1.
For N#Cc1nc(COc2cccc(Cl)c2)oc1N1CCCC1 the results were KCNQ2 block inactive.
`Cc1onc(-c2ccccc2)c1C(=O)NC(=S)Nc1sc2c(c1C#N)CCC(C)C2` (stereo not given) gave KCNQ2 block inactive and KCNQ2 pot 10*.
For CC1=NOC(=O)/C1=C\c1ccc(-c2ccc(Br)cc2C(=O)O)o1 the results were KCNQ2 block inactive and KCNQ2 pot 1.2.
O=C(Cc1ccccc1)Nc1nc(-c2cccc([N+](=O)[O-])c2)cs1 was read as KCNQ2 block inactive and KCNQ2 pot 1.4.
Cc1nc2ccc(NS(=O)(=O)c3ccc(F)c(C)c3)cc2[nH]1 was read as KCNQ2 block inactive and KCNQ2 pot 0.92.
`O=C(O)COc1ccc(=O)n(-c2ccccc2)n1` gave KCNQ2 block inactive and KCNQ2 pot 1.3.
For O=c1[nH]c(-c2ccc(Cl)cc2)cs1 the results were KCNQ2 block inactive.
Screening CCC(C)c1ccc(OCc2ccc(C(=O)O)o2)cc1 (stereo not given) returned KCNQ2 block inactive.
`COC(=O)N(NC(=O)C(O)(c1ccccc1)c1ccccc1)c1ccc(C)cc1` gave KCNQ2 block -5.9* and KCNQ2 pot -5.9.
Screening O=C(NCCCCc1ccccc1)Nc1ccc(F)cc1 returned KCNQ2 block inactive and KCNQ2 pot 2.1.
For CCOc1ccc(-c2c(C(=O)N/N=C/c3cccc(Br)c3)nnn2-c2nonc2N)cc1 the results were KCNQ2 block inactive.
For O=C(Cc1cccs1)NCCc1ccc(Cl)cc1 the results were KCNQ2 block inactive and KCNQ2 pot 1.8.
Cc1ccc(NC(=O)c2cc(-c3ccccc3)nn2-c2ccccc2)cc1 was read as KCNQ2 block -5.7* and KCNQ2 pot -5.7.
O=C(CN1CCCC1)N1c2ccccc2Sc2ccccc21 was read as KCNQ2 block inactive and KCNQ2 pot 1.9.
CCOc1cc(CNCc2cccnc2)ccc1OCC(=O)NC(C)(C)C was read as KCNQ2 block inactive and KCNQ2 pot 0.31.
`CCOC(=O)/C(C(=O)Nc1ccccc1Cl)=C1/NC(C)(C)Cc2ccccc21` gave KCNQ2 block -8.1* and KCNQ2 pot -8.1.
`O=C(/C(Cl)=C/Nc1ccc(Br)cn1)C(F)(F)F` gave KCNQ2 block inactive.
`Cc1ccc(C(=O)OCC(=O)N(CCc2ccccc2)Cc2ccccc2)cc1S(=O)(=O)N1CCOCC1` gave KCNQ2 block -6* and KCNQ2 pot -6.
For O=C(NCCN1CCCC1)C(c1ccccc1)c1ccccc1 the results were KCNQ2 block inactive.
Screening Cc1nc(N2CCCCC2)c2c(-c3cccs3)csc2n1 returned KCNQ2 block -8.2* and KCNQ2 pot -8.2.
CCOc1cc(Br)ccc1S(=O)(=O)NCc1ccccc1 was read as KCNQ2 block inactive.
O=C(C(Cc1ccccc1)n1cccc1)N1CCN(c2cccc(Cl)c2)CC1 (stereo not given) was read as KCNQ2 block -5.8* and KCNQ2 pot -5.8.
Screening O=[N+]([O-])c1cc(F)c2cccnc2c1O returned KCNQ2 block inactive and KCNQ2 pot 3.6.
For COc1ccc(CNC(=O)C(c2ccc(C)o2)N(C(=O)c2csnn2)c2ccc(C(C)C)cc2)cc1 (stereo not given) the results were KCNQ2 block -6.1* and KCNQ2 pot -6.1.
O=C(Nc1nc(-c2ccccc2)cs1)c1ccc(N2CCOCC2)c([N+](=O)[O-])c1 was read as KCNQ2 block -7.8* and KCNQ2 pot -7.8.
CC(C)C(=O)N(Cc1ccc(F)cc1)Cc1nc2ccccc2c(=O)[nH]1 was read as KCNQ2 block inactive.
`N#C/C(=C\c1c(N2CCC(C(N)=O)CC2)nc2ccccn2c1=O)C(=O)NC1CCCCC1` gave KCNQ2 block inactive and KCNQ2 pot 0.73.
O=S1(=O)CC(O)C(N(CCO)C(=S)Nc2ccccc2)C1 (stereo not given) was read as KCNQ2 block inactive and KCNQ2 pot 0.58.
CCOC(=O)C1CCN(c2c(NCCC(C)C)c(=O)c2=O)CC1 was read as KCNQ2 block inactive.
Screening COc1ccc(C(CNC(=O)c2cccc(S(=O)(=O)NCc3ccccc3)c2)N2CCOCC2)cc1 (stereo not given) returned KCNQ2 block inactive.

Screening data (PubChem BioAssay)
